Test results published in PubChem BioAssay.
Unmarked numbers belong to inactive results. Some of the results follow. The source made the active and inactive calls.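 The calls were made as follows, unless noted: active = inhibition above a cutoff equal to the mean inhibition of all tested compounds plus 3 SD (cut at about 30% in these data); inactive = the rest.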

Legend:
[1] = molecular target: Bcl-2-like protein 1 (Homo sapiens) (UniProt Q07817); experiment: Bcl-xL BH3-peptide displacement, hit confirmation – biochemical, fluorescence polarization, counter-screen for MCL1 inhibitor project (AID 2166); conditions: GST-Bcl-xL / FITC-Bim BH3 peptide FP binding; at 10.9 µM; active compounds read high
[2] = molecular target: Induced myeloid leukemia cell differentiation protein Mcl-1 (Homo sapiens) (UniProt Q07820); experiment: MCL1-BIM peptide interaction disruptors – biochemical, fluorescence polarization, triplicate, confirmation (AID 2168;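 active = inhibition above the average of all tested compounds plus 3 SD, cut at about 40% in these data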;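 also: 0% = DMSO wells and 100% = unlabeled Bim-BH3 control peptide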); conditions: GST-MCL1 / FITC-Bim-BH3 fluorescence polarization; at 10.9 µM; active compounds read high
[3] = molecular target: Lytic switch protein BZLF1 (Epstein-Barr virus (strain B95-8)) (UniProt P03206); experiment: blockers of Zta-ZRE DNA complex – biochemical, fluorescence polarization, triplicate, confirmation (AID 2361;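 active = mean inhibition across triplicate runs above the hit threshold derived for the original primary screen, cut at about 33% in these data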;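 also: 0% = Zta with DMSO and 100% = wells lacking Zta protein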); conditions: Zta-ZRE DNA binding, at 11.1 µM, active compounds read high
[4] = tested on: Epstein-Barr virus nuclear antigen 1 (EBNA-1), Human herpesvirus 4; experiment: blockers of EBV EBNA-1 binding to DNA – biochemical, fluorescence polarization, counter-screen for ZTA inhibitor project (AID 2362; call rule not given here); conditions: EBNA-1 DNA binding, at 14.8 µM, active compounds read high
[5] = molecular target: Protein phosphatase methylesterase 1 (Homo sapiens) (UniProt Q9Y570); experiment: human PME-1 methylesterase inhibition confirmation – biochemical, fluorescence polarization, FP-Rh probe, triplicate (AID 2171;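 active = inhibition above the hit cutoff set in the earlier primary screen, cut at about 27% in these data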;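 also: 0% = enzyme with DMSO and 100% = wells lacking PME-1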); conditions: recombinant PME-1, FP-Rh probe fluorescence polarization; at 5.9 µM; active compounds read high
[6] = molecular target: Insulin-degrading enzyme (Homo sapiens) (UniProt P14735); experiment: cellular IDE Abeta-cleavage inhibition – fluorescence polarization, HEK cells, FAbetaB substrate, confirmation (AID 435028;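 active = mean inhibition across triplicate wells above the cutoff set by the earlier primary insulin-degrading enzyme screen, cut at about 16% in these data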;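 also: 0% = DMSO wells and 100% = 60 µM reference IDE inhibitor Ii1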); conditions: at 5.59 µM, active compounds read high
[7] = HEK cell viability loss – luminescence, cytotoxicity control for IDE inhibitor project (AID 449730; in the data active = inhibition above about 22%;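 also: 0% = vehicle wells and 100% = reference cytotoxic drug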); conditions: HEK293 cytotoxicity, ATP luminescence; at 5.59 µM; active compounds read high
[8] = molecular target: Platelet-activating factor acetylhydrolase (Homo sapiens) (UniProt Q13093); experiment: inhibition of plasma PAF acetylhydrolase – biochemical, fluorescence polarization, human, confirmation (AID 463230;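 active = mean inhibition of the triplicate above the hit cutoff set for the earlier primary screen, cut at about 25% in these data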;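 also: 0% = enzyme with DMSO and 100% = wells lacking pPAFAH enzyme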); conditions: recombinant pPAFAH, FP-Rh probe fluorescence polarization; at 3.39 µM; active compounds read high
[9] = molecular target: (Lyso)-N-acylphosphatidylethanolamine lipase (Mus musculus) (UniProt Q8VD66); experiment: mouse ABHD4 hydrolase blockers, triplicate – biochemical, fluorescence polarization, confirmation (AID 720658;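 active = mean inhibition across replicates above the hit cutoff set in the primary screen, cut at about 30% in these data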;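 also: 0% = wild-type ABHD4 with DMSO and 100% = catalytically dead S159A mutant with DMSO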); conditions: purified mABHD4, FP-Rh probe fluorescence polarization; at 8.92 µM; active compounds read high
[10] = BSA probe fluorescence interference – biochemical, TAMRA-labeled BSA, counter-screen for TCR-CD3 interaction inhibitor project (AID 652035; in the data active = inhibition above about 23%;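 also: 0% = buffer low control and 100% = reference high control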); conditions: TAMRA-labeled BSA probe fluorescence counterscreen; at 9.4 µM; active compounds read high
[11] = tested on: T-cell receptor (TCR)-CD3 interaction, human; experiment: blockers of TCR binding to CD3 – biochemical, fluorescence, TAMRA-labeled TCR probe, confirmation (AID 652036; in the data active = inhibition above about 19%); conditions: TAMRA-labeled TCR probe fluorescence binding assay; at 9.4 µM; active compounds read high
[12] = molecular target: Protein-arginine deiminase type-4 (Homo sapiens) (UniProt Q9UM07); experiment: protein arginine deiminase 4 blockade, retest – biochemical, fluorescence polarization, confirmation (AID 488796;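 active = mean inhibition across replicates above the hit cutoff set by the earlier primary screen, cut at about 15% in these data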;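 also: inhibitors block active-site labeling by the probe so polarization falls; 0% = PAD4 with probe and DMSO and 100% = probe without PAD4 enzyme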); conditions: recombinant PAD4, RCA probe fluorescence polarization; at 6.36 µM; active compounds read high
[13] = molecular target: Oxysterols receptor LXR-beta (Homo sapiens) (UniProt P55055); experiment: nonspecific reporter activation via LXR – cell-based, luminescence, HEK293, H. contortus campaign, counter-screen for hcDAF-12 agonist project, confirmation (AID 743027;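 active = mean percent activation of the reporter above a cutoff set as the average over tested compounds plus their standard deviation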); conditions: HEK293 Gal4-LXR tk-luc reporter, 24 h, at 6.8 µM, active compounds read high, normalized: DMSO 0%, positive control 100%
[14] = tested on: Nuclear hormone receptor DAF-12 (Haemonchus contortus); experiment: hcDAF-12 luciferase reporter activation, retest – cell-based, luminescence, HEK293, lit1-tk-luc, triplicate, confirmation (AID 743032;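 active = mean activation across triplicate tests above the threshold derived from the earlier primary screen, cut at about 5.5% in these data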;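 also: 0% = DMSO only wells and 100% = 3 µM Δ7-dafachronic acid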); conditions: HEK293 hcDAF-12 lit1-tk-luc reporter, at 6.8 µM, active compounds read high, % of Δ7-dafachronic acid response
[15] = molecular target: Toll-like receptor 9 (Homo sapiens) (UniProt Q9NR96); experiment: disruptors of TLR9 binding to MyD88 – cell-based, CHO, BLA complementation, fluorescence, triplicate, confirmation (AID 540250;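 active = mean inhibition across three repeats above about 21% taken from the earlier screen, limit read from the data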;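 also: blue over green emission ratio reports constitutive TLR9 MyD88 association via BLA complementation; 0% = DMSO vehicle wells and 100% = clavulanate BLA inhibitor wells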); conditions: CCF4 FRET ratio, at 4.98 µM, active compounds read high
[16] = BLA reporter readout interference – cell-based, fluorescence, artefact control for TLR9-MyD88 binding inhibitor project (AID 540251;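 active = mean inhibition above a 50% cutoff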;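 also: counterscreen of TLR9-MyD88 hits on CMV-driven BLA in CHO-K1 cells; 0% = DMSO alone and 100% = clavulanate blocking BLA; higher means less blue over green ratio so more BLA blockade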); conditions: CHO-BLA cells, CCF4 FRET ratio, at 4.98 µM, active compounds read high
[17] = CHO cell viability loss – luminescence, single concentration, cytotoxicity control for TLR9-MyD88 binding inhibitor project (AID 588336; in the data active = inhibition above about 11%); conditions: TLR9-MyD88 CHO cells cytotoxicity, at 4.98 µM, active compounds read high
[18] = molecular target: Receptor-interacting serine/threonine-protein kinase 2 (Homo sapiens) (UniProt O43353); experiment: inhibitors of RIPK2 association with NOD2 – fluorescence, CHO cells, BLA complementation, triplicate, confirmation (AID 624370;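 active = mean inhibition across replicates above a set limit taken from the earlier primary screen, cut at about 21% in these data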;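 also: 0% = DMSO-only wells and the high end = clavulanate BLA-blocked wells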); conditions: CCF4 FRET, at 4.98 µM, active compounds read high
[19] = BLA reporter readout interference – cell-based, CHO-K1 CMV-bla, CCF4 FRET, fluorescence, artefact control for NOD2-RIPK2 interaction inhibitor project, confirmation (AID 624371;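 active = mean inhibition above the low-control mean inhibition plus three low-control SD, cut at about 11% in these data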;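 also: 0% = DMSO only wells and 100% = clavulanate high control wells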); conditions: CCF4 FRET ratio, counterscreen, at 4.98 µM, active compounds read high

Sequence of Bcl-2-like protein 1 (Homo sapiens) (Q07817 whole entry, looked up): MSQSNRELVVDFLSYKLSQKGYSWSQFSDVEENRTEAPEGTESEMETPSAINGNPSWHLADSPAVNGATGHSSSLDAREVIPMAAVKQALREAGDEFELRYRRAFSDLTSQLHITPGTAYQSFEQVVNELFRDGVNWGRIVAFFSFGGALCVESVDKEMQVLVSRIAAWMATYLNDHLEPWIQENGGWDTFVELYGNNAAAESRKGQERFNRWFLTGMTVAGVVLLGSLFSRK
Sequence of Protein phosphatase methylesterase 1 (Homo sapiens) (Q9Y570 whole entry, looked up): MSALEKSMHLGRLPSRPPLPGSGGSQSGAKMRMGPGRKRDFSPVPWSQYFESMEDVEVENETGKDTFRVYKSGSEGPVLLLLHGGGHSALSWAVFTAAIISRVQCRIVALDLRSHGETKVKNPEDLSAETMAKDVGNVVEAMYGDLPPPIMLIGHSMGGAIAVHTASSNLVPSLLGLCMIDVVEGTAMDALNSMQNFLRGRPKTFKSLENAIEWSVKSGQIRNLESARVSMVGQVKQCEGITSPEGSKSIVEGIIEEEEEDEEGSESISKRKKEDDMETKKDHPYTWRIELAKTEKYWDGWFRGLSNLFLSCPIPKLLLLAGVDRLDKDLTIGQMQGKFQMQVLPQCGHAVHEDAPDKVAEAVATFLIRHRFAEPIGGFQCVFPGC
Sequence of Induced myeloid leukemia cell differentiation protein Mcl-1 (Homo sapiens) (Q07820 whole entry, looked up): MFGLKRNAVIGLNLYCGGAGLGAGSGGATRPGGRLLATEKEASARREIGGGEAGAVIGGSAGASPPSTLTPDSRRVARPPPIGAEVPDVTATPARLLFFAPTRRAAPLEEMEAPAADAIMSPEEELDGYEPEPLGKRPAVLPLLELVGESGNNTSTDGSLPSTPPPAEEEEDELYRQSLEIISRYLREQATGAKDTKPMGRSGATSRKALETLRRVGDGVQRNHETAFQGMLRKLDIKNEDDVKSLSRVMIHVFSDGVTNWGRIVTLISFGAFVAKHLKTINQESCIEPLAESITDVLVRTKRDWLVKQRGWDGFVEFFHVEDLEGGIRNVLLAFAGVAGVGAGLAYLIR
Sequence of Insulin-degrading enzyme (Homo sapiens) (P14735 whole entry, looked up): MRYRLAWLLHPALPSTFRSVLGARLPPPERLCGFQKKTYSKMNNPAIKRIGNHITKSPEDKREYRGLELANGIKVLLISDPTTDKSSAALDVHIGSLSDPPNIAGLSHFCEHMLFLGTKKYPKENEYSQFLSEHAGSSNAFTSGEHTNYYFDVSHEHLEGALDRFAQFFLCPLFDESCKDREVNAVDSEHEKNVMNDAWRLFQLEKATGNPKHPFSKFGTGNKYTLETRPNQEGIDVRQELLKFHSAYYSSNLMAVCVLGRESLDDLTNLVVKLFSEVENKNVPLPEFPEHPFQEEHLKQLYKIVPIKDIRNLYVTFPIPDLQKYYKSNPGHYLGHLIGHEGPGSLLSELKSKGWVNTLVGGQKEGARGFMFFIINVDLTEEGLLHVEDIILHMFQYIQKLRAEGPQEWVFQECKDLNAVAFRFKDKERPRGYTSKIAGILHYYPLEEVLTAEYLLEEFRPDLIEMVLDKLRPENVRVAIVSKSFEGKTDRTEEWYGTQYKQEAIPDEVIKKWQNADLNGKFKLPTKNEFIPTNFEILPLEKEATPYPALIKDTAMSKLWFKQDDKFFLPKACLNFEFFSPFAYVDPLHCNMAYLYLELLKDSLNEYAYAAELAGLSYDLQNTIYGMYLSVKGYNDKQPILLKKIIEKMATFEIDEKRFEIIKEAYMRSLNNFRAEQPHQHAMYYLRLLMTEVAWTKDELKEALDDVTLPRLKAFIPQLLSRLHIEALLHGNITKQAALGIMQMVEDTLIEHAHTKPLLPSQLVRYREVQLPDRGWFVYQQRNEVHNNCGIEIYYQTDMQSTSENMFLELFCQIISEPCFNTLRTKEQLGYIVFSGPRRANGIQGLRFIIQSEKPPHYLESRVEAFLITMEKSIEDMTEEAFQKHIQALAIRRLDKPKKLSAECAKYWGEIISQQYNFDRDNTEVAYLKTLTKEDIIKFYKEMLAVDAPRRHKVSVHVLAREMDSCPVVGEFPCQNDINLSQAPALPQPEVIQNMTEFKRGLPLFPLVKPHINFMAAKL
Sequence of Receptor-interacting serine/threonine-protein kinase 2 (Homo sapiens) (O43353 whole entry, looked up): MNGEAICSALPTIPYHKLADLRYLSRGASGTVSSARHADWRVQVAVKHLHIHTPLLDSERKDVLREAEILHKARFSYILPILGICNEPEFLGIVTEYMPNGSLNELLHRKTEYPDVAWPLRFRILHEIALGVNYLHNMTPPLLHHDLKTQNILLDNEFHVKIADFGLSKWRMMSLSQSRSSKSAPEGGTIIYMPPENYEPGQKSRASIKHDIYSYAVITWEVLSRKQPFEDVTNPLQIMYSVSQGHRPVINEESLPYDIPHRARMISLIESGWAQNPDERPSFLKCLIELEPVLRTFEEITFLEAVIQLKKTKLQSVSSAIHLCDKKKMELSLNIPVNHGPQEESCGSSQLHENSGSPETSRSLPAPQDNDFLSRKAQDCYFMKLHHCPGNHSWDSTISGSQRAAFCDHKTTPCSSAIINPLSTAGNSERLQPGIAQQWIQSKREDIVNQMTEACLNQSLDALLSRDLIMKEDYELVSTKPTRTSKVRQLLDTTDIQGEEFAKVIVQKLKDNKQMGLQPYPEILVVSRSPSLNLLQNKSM
Sequence of Toll-like receptor 9 (Homo sapiens) (Q9NR96 whole entry, looked up): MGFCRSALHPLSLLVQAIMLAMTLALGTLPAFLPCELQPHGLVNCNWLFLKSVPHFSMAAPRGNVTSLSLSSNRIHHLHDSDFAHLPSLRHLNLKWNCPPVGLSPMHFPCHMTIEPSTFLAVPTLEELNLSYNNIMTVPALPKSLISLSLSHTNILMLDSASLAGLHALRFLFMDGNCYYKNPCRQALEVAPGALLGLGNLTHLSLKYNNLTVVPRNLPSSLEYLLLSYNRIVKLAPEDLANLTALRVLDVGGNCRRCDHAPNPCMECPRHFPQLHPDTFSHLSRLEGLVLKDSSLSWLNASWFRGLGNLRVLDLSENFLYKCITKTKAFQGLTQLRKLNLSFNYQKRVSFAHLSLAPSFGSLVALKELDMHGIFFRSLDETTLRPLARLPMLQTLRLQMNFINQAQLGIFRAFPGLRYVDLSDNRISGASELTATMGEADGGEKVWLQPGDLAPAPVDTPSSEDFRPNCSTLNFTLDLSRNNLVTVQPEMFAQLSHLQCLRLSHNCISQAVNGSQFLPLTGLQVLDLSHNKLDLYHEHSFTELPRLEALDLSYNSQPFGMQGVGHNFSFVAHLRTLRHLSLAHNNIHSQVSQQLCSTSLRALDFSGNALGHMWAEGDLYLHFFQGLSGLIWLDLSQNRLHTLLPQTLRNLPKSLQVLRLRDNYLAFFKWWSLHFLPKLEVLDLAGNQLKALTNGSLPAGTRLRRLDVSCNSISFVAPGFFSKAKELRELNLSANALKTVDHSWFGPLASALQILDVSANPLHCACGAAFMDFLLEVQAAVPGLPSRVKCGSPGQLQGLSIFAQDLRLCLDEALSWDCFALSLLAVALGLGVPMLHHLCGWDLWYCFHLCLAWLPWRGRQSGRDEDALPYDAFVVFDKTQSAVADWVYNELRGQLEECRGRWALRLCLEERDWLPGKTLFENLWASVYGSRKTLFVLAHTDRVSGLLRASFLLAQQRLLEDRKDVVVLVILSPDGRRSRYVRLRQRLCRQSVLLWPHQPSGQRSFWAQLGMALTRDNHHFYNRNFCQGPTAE
Sequence of Lytic switch protein BZLF1 (Epstein-Barr virus (strain B95-8)) (P03206 whole entry, looked up): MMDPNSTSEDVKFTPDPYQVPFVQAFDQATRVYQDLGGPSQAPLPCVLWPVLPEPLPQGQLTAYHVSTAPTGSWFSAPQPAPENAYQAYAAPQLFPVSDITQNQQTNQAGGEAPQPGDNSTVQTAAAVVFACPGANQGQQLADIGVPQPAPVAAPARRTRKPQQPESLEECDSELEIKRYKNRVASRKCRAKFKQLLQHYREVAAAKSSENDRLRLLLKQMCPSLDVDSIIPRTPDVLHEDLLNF
Sequence of Oxysterols receptor LXR-beta (Homo sapiens) (P55055 whole entry, looked up, the tested form may be a part): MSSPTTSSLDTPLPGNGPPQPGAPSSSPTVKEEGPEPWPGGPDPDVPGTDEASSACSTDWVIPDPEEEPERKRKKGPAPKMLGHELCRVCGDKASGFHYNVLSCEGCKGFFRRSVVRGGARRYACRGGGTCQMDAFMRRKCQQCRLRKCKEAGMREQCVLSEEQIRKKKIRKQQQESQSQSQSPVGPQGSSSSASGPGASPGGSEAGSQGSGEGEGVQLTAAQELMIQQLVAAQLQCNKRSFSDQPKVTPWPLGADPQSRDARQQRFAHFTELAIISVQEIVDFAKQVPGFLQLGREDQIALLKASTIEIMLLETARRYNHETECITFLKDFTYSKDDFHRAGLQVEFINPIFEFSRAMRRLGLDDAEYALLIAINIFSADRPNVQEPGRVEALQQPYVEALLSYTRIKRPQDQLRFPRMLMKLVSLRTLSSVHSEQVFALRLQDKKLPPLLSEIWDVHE
Sequence of (Lyso)-N-acylphosphatidylethanolamine lipase (Mus musculus) (Q8VD66 whole entry, looked up): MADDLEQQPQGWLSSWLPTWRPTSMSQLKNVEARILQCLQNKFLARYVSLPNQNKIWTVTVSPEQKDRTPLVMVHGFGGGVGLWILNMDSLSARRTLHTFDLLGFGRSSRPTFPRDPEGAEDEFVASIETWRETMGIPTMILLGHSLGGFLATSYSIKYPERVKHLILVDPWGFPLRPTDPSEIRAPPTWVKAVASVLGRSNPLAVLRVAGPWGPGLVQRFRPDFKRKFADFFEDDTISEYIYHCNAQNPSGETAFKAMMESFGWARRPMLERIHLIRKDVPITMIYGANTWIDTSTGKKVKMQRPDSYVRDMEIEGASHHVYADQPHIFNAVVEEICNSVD

COCCn1c(N)c(NCc2ccccc2)c(=O)[nH]c1=O
inhibition [1]: 37.1% (active)
inhibition [2]: 62.8% (active)

CN(C)c1ccc(Nc2c3c4c(cccc4n(C)c2=O)C(=O)c2ccccc2-3)cc1
inhibition [1]: 80.1% (active)
inhibition [2]: 91.2% (active)

O=S(=O)([N-]c1nc2ccccc2nc1-[n+]1ccc(Cc2ccccc2)cc1)c1ccc(Br)s1
inhibition [1]: 33.4% (active)
inhibition [2]: 33.7%

Fc1ccc(CNc2nc3ccccc3n3nnnc23)cc1
inhibition [1]: 36.6% (active)
inhibition [2]: 41.3% (active)

Brc1ccc(C2=CC(c3ccco3)n3ncnc3N2)cc1 (configuration not stated)
inhibition [1]: 52.9% (active)
inhibition [2]: 75.9% (active)

O=C(C1=C(O)C(=O)N(c2ncccn2)C1c1cccs1)c1ccco1 (configuration not stated)
inhibition [1]: 59.5% (active)
inhibition [2]: 88.2% (active)

Cc1ccc(/C=C(\C#N)C(=O)Nc2cccc3ncccc23)o1
inhibition [1]: 23.1%
inhibition [2]: 43.1% (active)

CN1C(=O)/C(=C/c2ccco2)SC1=Nc1cccc(C(=O)O)c1
inhibition [1]: 93% (active)
inhibition [2]: 125% (active)
inhibition [3]: -7.94%
inhibition [4]: 0.8%

O=c1[nH]c(=S)[nH]c2[nH]c(=S)[nH]c12
inhibition [1]: 42.2% (active)
inhibition [2]: 98.7% (active)

C1=C(N2CCOCC2)/C(=C/c2nc3ccccc3[nH]2)CC1
inhibition [1]: 55.3% (active)
inhibition [2]: 63% (active)

N/C(=N\OC(=O)CCc1ccccc1)c1ccc(Cl)cc1
inhibition [1]: 1.43%
inhibition [2]: -0.05%

Cc1ccc(NC(=O)c2cc(-c3ccc(C)o3)nc3ccccc23)nc1
inhibition [1]: 12.4%
inhibition [2]: 41.7% (active)

CCc1ccc(OC)c(S(=O)(=O)Nc2ccc(Cc3ccncc3)cc2)c1
inhibition [5]: 31.8% (active)

CCn1c2ccccc2c2cc(NC(=O)c3ccccc3[N+](=O)[O-])ccc21
inhibition [5]: 20.3%

Cc1cc2nc3c(=O)n(Cc4ccccc4)c(=O)[nH]c3nc2cc1N
inhibition [1]: 198% (active)
inhibition [6]: 66.8% (active)
inhibition [7]: 8.2%
inhibition [8]: 29.3% (active)
inhibition [9]: 82.2% (active)

O=C(NCCc1ccccc1)c1ccc2nc(-c3ccco3)c(-c3ccco3)nc2c1
inhibition [5]: 15.6%

O=S(=O)(Nc1nc2ccccc2nc1Nc1cccc(S(=O)(=O)N2CCCCC2)c1)c1ccccc1
inhibition [5]: 34.9% (active)

CC12CCC(C(=O)N(NC(=O)c3ccccc3O)C1=O)C2(C)C (configuration not stated)
inhibition [1]: 10.1%
inhibition [2]: 41.1% (active)
inhibition [10]: 23.1% (active)
inhibition [11]: 30% (active)

Oc1[nH]c2ccccc2c1N=Nc1ncnc2c1oc1ccccc12
inhibition [5]: 35% (active)

CCN1CC=C2C(C#N)=C(N)C(C#N)(C#N)[C@H](c3ccoc3)[C@H]2C1
inhibition [1]: 97.5% (active)
inhibition [2]: 114% (active)
inhibition [12]: 10.3%

Cc1cc(C)c(/C=C2\C(=O)Nc3ccccc32)[nH]1
inhibition [1]: 147% (active)
inhibition [2]: 168% (active)
inhibition [6]: 83.6% (active)
inhibition [7]: 5.65%
activation [13]: 0.33%
activation [14]: 7.13% (active)

CC1(C)CC(=O)C2=C(C1)N(CCN1CCOCC1)C1=C(C(=O)CC(C)(C)C1)C2c1cccc(F)c1
inhibition [5]: 25.2%

Nc1cccc2c1C(=O)N(Cc1nnc(-c3ccccc3Br)o1)C2=O
inhibition [1]: 51.2% (active)
inhibition [2]: 69% (active)
inhibition [15]: 16.4%
inhibition [16]: 19.9%
inhibition [17]: 3.2%
inhibition [18]: 37.4% (active)
inhibition [19]: 41.6% (active)
